Most compounds without a hit are left out; they make up all but 19% or so of the library.
IL-1B inflam inh – inhibitors of inflammasome signaling (IL-1 beta secretion) | THP-1 LPS/ATP IL-1B secretion, AlphaLISA, 16 h; hits give low values | activity change, % at 57.5 µM | 4.7% of 360,000 active; in the data active means activity change below about -50%; inconclusive means mostly about -30% to -49%; further: on the % scale 0 is the no-effect control and ±100 the full control effect
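Secreted IL-1B measured by AlphaLISA bead assay after 16 h compound exposure of THP-1 cells; compounds (final up to 57.5 uM) added 1 h before LPS (250 ng/mL) and ATP (1.25 mM) stimulation; lower signal means less secretion.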
TDP1 block – inhibitors of human tyrosyl-DNA phosphodiesterase TDP1. Potency, µM (titrated, usually from 130 µM), for the others: at the highest dose activity change, negative = inhibition, usual class: inhibitors. 0.28% of 350,000 active. AID 485290. Q9NUW8. recombinant TDP1, AlphaScreen DNA substrate cleavage; further: potency means the concentration at half of the fitted maximal effect; on the % scale 0 is the no-effect control and ±100 the full control effect; nearly all actives have a fitted effect of over 40% in size
Target sequence (Q9NUW8 whole entry, looked up): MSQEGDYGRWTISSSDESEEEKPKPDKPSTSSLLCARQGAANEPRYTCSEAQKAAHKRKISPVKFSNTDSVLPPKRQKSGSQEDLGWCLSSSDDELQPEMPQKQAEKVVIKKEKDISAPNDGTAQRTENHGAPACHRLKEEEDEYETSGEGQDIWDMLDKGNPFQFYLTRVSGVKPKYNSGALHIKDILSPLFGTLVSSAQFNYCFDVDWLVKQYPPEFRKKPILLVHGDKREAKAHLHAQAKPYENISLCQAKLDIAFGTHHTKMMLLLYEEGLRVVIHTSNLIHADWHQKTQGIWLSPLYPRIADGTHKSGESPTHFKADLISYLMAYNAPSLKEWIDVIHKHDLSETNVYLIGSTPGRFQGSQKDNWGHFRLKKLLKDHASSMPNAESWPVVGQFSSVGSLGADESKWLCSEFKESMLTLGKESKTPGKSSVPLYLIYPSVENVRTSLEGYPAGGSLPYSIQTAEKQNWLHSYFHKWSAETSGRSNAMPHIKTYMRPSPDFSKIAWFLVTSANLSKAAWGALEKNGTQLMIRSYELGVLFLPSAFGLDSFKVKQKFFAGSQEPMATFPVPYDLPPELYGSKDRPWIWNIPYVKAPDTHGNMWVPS
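Tdp1 1 nM final; 15 min RT w/ cpd; substrate 15 nM, 5 min; beads 10 ug/ml, 10 min; AlphaScreen read. Neg ctrl: no enzyme.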
TDP1 cell noCPT – qHTS for Inhibitors of human tyrosyl-DNA phosphodiesterase 1 (TDP1): qHTS in cells in absence of CPT; 15% of 420,000 active; Potency, µM (highest dose often 46.2 µM), for the others: at the highest dose activity change, negative = growth inhibition, hits mostly inhibitors; AID 686978, 2013; DT40 Tdp1-/- hTDP1 cells, no CPT, ATP luminescence, 48 h; further: potency means the concentration at half of the fitted maximal effect; on the % scale 0 is the no-effect control and ±100 the full control effect; nearly all actives have a fitted effect of over 55% in size
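DT40 Tdp1-/-;hTDP1 cells, no CPT (DMSO vehicle only), 400 cells/well; compounds pin-transferred; ≥48 hr, 37 °C; CellTiter-Glo 30 min RT dark, luminescence read.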
TGFb SMAD3 inh – TGF-b pathway inhibition | HepG2 CAGA-GFP TGF-b/SMAD3 reporter, GFP fluorescence, 18 h; TGF-beta stimulated, 500 pg/mL final | Potency, µM (series often up to 46.1 µM), without a hit: top-dose activity, negative = inhibition, actives largely listed as inhibitors | 1.2% of 410,000 active | AID 588855; further: potency means the concentration at half of the fitted maximal effect; on the % scale 0 is the no-effect control and ±100 the full control effect; nearly all actives have a fitted effect of over 65% in size
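Smad-responsive CAGA-GFP expression was quantified in HEPG2 cells exposed to compounds and 500 pg/mL final TGF-beta for 18 h at 37 degrees C; unstimulated wells defined full inhibition.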
HepG2 tox – HepG2 cytotoxicity, counter-screen for TGF-b inhibitors; HepG2 CAGA-GFP viability, ATP luminescence, 18 h; 0.76% of 410,000 active; Potency, µM (highest dose often 46.1 µM), for inactives: at the highest dose activity change, negative = cytotoxicity, usual class: cytotoxic; further: potency means the concentration at half of the fitted maximal effect
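CellTiter-Glo luminescence gave cytotoxicity after 18 hours at 37 degrees C. The cells were HepG2 CAGA-GFP in 1% FBS DMEM, stimulated with 500 pg/mL TGF-beta after compound addition. %Activity was normalised to no-cell wells (complete cell-killing) and DMSO (no toxicity), and curves were fitted and classified.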
DT40 TDP1 CPT – growth inhibition of DT40 Tdp1-/-;hTDP1 cells with camptothecin (screen for TDP1 inhibitors) | chicken DT40 Tdp1-/-;hTDP1 cells + 20 nM CPT, ATP luminescence, 48 h | Potency, µM (highest dose often 46.2 µM), for inactives: at the top dose activity change, negative = growth inhibition, actives largely listed as inhibitors | 12% of 420,000 active | AID 686979; further: potency means the concentration at half of the fitted maximal effect; on the % scale 0 is the no-effect control and ±100 the full control effect; nearly all actives have a fitted effect of over 55% in size
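Chicken DT40 Tdp1-/- cells stably complemented with human TDP1 were seeded at 400 cells/well in medium containing 20 nM camptothecin, exposed to pin-transferred compounds, and grown at 37 °C for at least 48 hr. Viability was read as ATP luminescence.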
* hit, by the source's call; ? = inconclusive; / = no result given; [ ] = another dose, or the depositor's remark. Unless noted, the call rests on the fitted dose curve; in most records, active means well fitted curve in the direction sought with a large enough effect; inconclusive means small, poorly fitted or top-dose-only effect, or another doubt; inactive means no such curve, though single readings can be large; an effect the other way counts as inactive or inconclusive.

SMILES | IL-1B inflam inh | TDP1 block | TDP1 cell noCPT | TGFb SMAD3 inh | HepG2 tox | DT40 TDP1 CPT
CCOC(=O)C1CCCN(C(=O)c2ccc(-c3ccc([N+](=O)[O-])cc3)o2)C1 (stereo not drawn) | -22 | / | 12µM* | ? | -15% | 12µM*
CC(=O)Nc1cccc(-c2ccnc3c2CC(C)(C(=O)Nc2cccc(C(C)=O)c2)O3)c1 (stereo not drawn) | -16 | / | 6.5µM* | -1% | -4% | 5.8µM*
N#Cc1cc([N+](=O)[O-])ccc1Oc1cccc(/C=N/NC(=O)c2cccc(Cl)c2)c1 | ? | 10% | 21µM* | 1% | -33% | ?
CN(Cc1ccco1)c1ncnc2ccc(-c3ccoc3)cc12 | / | 1% | ? | -14% | -44% | 18µM*
CCCCOC(=O)C1=C(C)Nc2nnnn2C1c1ccccc1Cl (stereo not drawn) | 8 | 5% | 13µM* | -14% | -7% | ?
COCC(=O)Nc1ccc(OCc2ccccc2)cc1 | 4 | 0% | -18% | -8% | -18% | -17%
Cc1ccccc1NC(=O)C1Cc2ccccc2CN1C(=O)c1ccco1 (stereo not drawn) | ? | 2% | -22% | -25% | 4% | -16%
Cc1cccc(-c2nc(CCNC(=O)c3ccccc3Br)cs2)c1 | / | 2% | 21µM* | ? | -8% | 18µM*
O=C(Nc1ccc(S(=O)(=O)N2CCc3ccccc32)cc1)c1ccc2c(c1)OCO2 | ? | 3% | ? | ? | -10% | ?
CCCn1c(N)c(C(=O)CSc2n[nH]c(-c3ccccc3F)n2)c(=O)n(C)c1=O | 43 | 0% | 23µM* | -12% | -8% | 21µM*
COc1cccc(CNC(=O)CN2C(=O)CCCc3ccccc32)c1OC | / | 1% | -12% | 1% | 9% | -10%
O=C(Nc1ccc(Cl)cc1)C1CCCN(S(=O)(=O)c2ccc3[nH]c(=O)ccc3c2)C1 (stereo not drawn) | / | 3% | -20% | ? | -45% | ?
O=C(Cc1cccs1)NC1CC(=O)N(c2ccccc2)C1 (stereo not drawn) | / | -3% | -2% | 27% | 9% | 2%
COc1ccc(NC(=O)CCOc2ccc(C)cc2)cc1S(=O)(=O)N1CCCCC1 | -12 | 0% | ? | ? | -9% | ?
O=C(Nc1ccccc1)N1CCCC2(CCN(C(=O)c3ccco3)CC2)C1 | / | / | 0% | / | / | 7%
O=C(C1CC(=O)N(c2ccc3c(c2)OCCO3)C1)N1CCN(S(=O)(=O)c2cccc(F)c2)CC1 (stereo not drawn) | 8 | / | ? | ? | 4% | -12%
CN(Cc1ccc(F)cc1)C(=O)c1cc(S(=O)(=O)N2CCCCC2)ccc1N1CCOCC1 | -5 | 2% | 16µM* | 3% | -76% | ?
c1ccc2c(c1)oc1c(Nc3ccc4c(c3)OCCO4)ncnc12 | 0 | 1% | ? | 27% | -22% | 8.9µM*
Cc1ccc(C)c(Cc2c(C)nc3c(C(=O)NCc4ccc5c(c4)OCO5)cnn3c2C)c1 | / | 2% | / | / | / | /
CC(=O)[C@H]1CCC2C3CC=C4C[C@@H](O)CC[C@]4(C)C3CC[C@@]21C (stereo partly drawn) | 17 | 0% | ? | -5% | 3% | 18µM*
COC(=O)N1CCC2(CC1)CCN(c1ccncc1)CC2 | / | / | 16µM* | / | / | 7.3µM*
